Experimental data published in ChEMBL document CHEMBL1961873, “Compounds: GSK PKIS; Assays: Nanosyn kinase panel” (2012).

Assays:
[1] = biological target: Protein kinase C gamma type (Homo sapiens) (UniProt P05129); settings: at 1 µM;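 note: each value is an averaged percent inhibition of the enzyme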
[2] = biological target: T1, Protein kinase C iota type (Homo sapiens) (UniProt P41743); settings: at 0.1 µM
T1 sequence (whole entry): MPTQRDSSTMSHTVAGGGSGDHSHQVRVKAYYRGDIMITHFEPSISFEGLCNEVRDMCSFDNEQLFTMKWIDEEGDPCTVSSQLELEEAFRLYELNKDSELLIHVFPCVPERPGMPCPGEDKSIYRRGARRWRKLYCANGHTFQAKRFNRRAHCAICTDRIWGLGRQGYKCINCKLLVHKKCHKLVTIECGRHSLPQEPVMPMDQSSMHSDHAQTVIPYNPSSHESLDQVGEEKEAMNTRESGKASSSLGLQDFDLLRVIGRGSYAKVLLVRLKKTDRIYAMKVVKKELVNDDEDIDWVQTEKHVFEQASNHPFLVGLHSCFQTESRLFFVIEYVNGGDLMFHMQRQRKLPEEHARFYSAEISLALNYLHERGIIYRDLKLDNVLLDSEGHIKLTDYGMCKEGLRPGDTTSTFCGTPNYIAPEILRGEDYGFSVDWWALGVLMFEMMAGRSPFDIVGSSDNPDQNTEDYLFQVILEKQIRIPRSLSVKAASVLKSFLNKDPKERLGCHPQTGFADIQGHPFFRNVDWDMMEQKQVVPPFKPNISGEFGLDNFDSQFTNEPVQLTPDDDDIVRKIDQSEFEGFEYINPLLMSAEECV

[3] = biological target: T1, Protein kinase C iota type (Homo sapiens); settings: at 1 µM
[4] = biological target: Protein kinase C theta type (Homo sapiens) (UniProt Q04759); settings: at 0.1 µM
[5] = biological target: Protein kinase C theta type (Homo sapiens) (UniProt Q04759); settings: at 1 µM
[6] = biological target: Protein kinase C beta type (Homo sapiens) (UniProt P05771); settings: at 0.1 µM
[7] = biological target: Protein kinase C beta type (Homo sapiens) (UniProt P05771); settings: at 1 µM
[8] = biological target: T2, Serine/threonine-protein kinase D1 (Homo sapiens) (UniProt Q15139); settings: at 0.1 µM
T2 sequence (whole entry): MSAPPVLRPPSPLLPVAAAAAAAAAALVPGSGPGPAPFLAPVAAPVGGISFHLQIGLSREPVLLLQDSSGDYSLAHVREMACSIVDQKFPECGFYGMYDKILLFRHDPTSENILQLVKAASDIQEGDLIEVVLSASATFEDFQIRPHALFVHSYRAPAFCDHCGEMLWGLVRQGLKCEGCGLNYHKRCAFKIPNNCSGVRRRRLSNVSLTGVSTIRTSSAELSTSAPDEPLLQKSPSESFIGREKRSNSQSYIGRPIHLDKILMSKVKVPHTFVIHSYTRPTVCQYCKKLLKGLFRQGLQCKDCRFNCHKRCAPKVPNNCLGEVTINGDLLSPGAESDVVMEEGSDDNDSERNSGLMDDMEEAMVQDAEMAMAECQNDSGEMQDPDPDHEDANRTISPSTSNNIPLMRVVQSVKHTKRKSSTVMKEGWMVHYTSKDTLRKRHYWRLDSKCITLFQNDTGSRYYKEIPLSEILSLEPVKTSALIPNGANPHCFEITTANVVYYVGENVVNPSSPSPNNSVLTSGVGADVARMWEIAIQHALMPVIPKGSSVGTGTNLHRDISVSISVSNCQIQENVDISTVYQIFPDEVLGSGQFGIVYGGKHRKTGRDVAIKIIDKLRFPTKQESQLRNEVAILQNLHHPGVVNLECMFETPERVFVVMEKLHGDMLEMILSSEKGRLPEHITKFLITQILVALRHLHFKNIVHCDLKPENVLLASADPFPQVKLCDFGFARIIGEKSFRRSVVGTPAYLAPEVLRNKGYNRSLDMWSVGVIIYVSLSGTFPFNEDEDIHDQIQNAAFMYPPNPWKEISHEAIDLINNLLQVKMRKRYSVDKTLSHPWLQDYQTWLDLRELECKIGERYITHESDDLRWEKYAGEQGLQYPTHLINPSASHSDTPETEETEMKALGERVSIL

[9] = biological target: T2, Serine/threonine-protein kinase D1 (Homo sapiens); settings: at 1 µM
[10] = biological target: T3, Serine/threonine-protein kinase D2 (Homo sapiens) (UniProt Q9BZL6); settings: at 0.1 µM
T3 sequence (whole entry): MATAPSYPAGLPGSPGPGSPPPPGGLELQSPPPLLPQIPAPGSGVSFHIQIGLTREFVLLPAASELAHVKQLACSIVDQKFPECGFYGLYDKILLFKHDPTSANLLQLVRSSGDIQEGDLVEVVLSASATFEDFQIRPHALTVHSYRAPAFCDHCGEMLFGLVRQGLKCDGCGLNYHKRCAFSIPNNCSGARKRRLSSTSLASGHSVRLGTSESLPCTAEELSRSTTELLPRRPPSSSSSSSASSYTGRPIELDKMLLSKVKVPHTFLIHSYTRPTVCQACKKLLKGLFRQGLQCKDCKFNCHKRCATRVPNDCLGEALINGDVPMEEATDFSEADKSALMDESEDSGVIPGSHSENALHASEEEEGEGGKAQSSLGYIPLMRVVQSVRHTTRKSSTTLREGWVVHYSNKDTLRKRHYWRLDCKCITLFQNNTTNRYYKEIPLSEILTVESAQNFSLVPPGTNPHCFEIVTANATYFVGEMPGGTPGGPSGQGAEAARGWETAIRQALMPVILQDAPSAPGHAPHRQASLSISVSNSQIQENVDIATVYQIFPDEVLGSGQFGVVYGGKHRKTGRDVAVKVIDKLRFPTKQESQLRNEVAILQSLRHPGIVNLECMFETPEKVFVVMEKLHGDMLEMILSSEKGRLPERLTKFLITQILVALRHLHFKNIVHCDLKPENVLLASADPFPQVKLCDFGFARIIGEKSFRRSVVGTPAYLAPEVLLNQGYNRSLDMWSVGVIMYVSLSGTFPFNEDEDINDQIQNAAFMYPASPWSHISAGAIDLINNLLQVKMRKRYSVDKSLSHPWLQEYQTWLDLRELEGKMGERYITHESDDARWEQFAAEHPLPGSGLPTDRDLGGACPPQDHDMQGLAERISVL

[11] = biological target: T3, Serine/threonine-protein kinase D2 (Homo sapiens); settings: at 1 µM
[12] = biological target: T4, Serine/threonine-protein kinase D3 (Homo sapiens) (UniProt O94806); settings: at 0.1 µM
T4 sequence (whole entry): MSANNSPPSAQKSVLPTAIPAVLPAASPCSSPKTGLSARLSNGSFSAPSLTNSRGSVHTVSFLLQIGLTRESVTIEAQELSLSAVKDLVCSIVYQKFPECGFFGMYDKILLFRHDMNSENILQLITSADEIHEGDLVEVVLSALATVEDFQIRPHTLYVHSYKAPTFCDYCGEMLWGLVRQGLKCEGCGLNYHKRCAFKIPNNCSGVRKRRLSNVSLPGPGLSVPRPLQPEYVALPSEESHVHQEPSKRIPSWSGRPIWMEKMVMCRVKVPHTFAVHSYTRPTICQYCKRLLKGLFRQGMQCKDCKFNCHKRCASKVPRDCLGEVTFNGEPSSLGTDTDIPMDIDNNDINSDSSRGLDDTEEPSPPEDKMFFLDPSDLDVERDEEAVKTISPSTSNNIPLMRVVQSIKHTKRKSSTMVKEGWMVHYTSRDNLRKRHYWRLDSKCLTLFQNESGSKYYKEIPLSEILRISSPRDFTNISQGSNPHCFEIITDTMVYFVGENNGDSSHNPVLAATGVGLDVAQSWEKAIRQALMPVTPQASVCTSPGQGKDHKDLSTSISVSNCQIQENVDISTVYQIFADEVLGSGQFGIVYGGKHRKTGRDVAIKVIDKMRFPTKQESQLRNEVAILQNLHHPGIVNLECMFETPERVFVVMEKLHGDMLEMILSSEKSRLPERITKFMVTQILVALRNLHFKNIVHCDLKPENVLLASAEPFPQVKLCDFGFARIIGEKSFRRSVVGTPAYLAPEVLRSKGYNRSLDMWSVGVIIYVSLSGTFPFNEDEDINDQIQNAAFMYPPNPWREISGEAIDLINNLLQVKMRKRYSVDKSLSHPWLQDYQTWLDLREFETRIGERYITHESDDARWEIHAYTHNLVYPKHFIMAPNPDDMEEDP

[13] = biological target: T4, Serine/threonine-protein kinase D3 (Homo sapiens); settings: at 1 µM
[14] = biological target: T5, cGMP-dependent protein kinase 1 (Homo sapiens) (UniProt Q13976); settings: at 0.1 µM
T5 sequence (whole entry): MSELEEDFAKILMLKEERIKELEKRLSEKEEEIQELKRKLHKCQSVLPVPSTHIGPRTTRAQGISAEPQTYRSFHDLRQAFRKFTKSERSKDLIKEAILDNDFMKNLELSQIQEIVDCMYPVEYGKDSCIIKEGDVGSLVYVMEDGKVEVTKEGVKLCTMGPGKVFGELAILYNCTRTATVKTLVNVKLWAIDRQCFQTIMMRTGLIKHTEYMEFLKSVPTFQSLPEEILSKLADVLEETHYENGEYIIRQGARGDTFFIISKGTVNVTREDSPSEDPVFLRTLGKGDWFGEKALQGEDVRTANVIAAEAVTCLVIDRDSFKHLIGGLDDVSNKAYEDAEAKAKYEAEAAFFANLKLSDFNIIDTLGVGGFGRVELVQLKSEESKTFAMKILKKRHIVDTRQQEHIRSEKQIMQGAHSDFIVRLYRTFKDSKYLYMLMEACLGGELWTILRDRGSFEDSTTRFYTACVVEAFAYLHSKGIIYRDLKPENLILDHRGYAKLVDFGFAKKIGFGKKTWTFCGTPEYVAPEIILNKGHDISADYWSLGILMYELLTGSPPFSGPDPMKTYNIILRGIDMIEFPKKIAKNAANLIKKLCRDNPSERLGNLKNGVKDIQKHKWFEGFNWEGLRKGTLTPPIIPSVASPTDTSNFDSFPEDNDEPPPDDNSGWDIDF

[15] = biological target: T5, cGMP-dependent protein kinase 1 (Homo sapiens); settings: at 1 µM
[16] = biological target: T6, cGMP-dependent protein kinase 2 (Homo sapiens) (UniProt Q13237); settings: at 0.1 µM
T6 sequence (whole entry): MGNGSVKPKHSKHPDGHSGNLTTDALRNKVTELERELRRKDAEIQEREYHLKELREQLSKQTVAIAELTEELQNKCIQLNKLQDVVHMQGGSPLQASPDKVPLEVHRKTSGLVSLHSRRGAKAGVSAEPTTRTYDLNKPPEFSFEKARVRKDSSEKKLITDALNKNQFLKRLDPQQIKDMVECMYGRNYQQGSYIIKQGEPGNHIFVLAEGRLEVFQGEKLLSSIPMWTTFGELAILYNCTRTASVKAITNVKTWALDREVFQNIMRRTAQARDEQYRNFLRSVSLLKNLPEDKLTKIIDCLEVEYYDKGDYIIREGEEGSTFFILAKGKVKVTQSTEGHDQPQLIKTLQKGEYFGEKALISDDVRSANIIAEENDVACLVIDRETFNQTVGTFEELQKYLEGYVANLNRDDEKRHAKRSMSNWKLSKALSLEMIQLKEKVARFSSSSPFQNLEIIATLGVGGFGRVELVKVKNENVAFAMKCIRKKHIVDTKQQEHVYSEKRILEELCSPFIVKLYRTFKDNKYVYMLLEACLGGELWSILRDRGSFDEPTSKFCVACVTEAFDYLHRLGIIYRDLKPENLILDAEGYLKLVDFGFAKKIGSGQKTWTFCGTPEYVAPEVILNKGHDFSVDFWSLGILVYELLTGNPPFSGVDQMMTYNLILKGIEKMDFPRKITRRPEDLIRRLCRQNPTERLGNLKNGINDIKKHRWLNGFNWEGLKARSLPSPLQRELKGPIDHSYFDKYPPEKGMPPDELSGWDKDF

[17] = biological target: T6, cGMP-dependent protein kinase 2 (Homo sapiens); settings: at 1 µM
[18] = biological target: T7, cAMP-dependent protein kinase catalytic subunit PRKX (Homo sapiens) (UniProt P51817); settings: at 0.1 µM
T7 sequence (whole entry): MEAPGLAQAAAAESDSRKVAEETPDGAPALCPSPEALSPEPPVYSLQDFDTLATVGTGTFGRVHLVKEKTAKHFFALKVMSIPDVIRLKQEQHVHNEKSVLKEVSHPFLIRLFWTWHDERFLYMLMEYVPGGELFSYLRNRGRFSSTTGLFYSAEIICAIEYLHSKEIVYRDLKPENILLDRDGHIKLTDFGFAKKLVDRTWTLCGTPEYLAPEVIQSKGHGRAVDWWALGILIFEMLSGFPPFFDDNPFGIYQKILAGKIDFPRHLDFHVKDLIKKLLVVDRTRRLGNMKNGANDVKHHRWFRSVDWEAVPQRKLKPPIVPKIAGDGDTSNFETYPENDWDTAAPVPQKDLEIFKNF

[19] = biological target: T7, cAMP-dependent protein kinase catalytic subunit PRKX (Homo sapiens); settings: at 1 µM
[20] = biological target: Rho-associated protein kinase 1 (Homo sapiens) (UniProt Q13464); settings: at 0.1 µM;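 note: values are mean percent inhibition of ROCK1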
Chain of Rho-associated protein kinase 1 (Homo sapiens) (Q13464 2-1354 limits assumed): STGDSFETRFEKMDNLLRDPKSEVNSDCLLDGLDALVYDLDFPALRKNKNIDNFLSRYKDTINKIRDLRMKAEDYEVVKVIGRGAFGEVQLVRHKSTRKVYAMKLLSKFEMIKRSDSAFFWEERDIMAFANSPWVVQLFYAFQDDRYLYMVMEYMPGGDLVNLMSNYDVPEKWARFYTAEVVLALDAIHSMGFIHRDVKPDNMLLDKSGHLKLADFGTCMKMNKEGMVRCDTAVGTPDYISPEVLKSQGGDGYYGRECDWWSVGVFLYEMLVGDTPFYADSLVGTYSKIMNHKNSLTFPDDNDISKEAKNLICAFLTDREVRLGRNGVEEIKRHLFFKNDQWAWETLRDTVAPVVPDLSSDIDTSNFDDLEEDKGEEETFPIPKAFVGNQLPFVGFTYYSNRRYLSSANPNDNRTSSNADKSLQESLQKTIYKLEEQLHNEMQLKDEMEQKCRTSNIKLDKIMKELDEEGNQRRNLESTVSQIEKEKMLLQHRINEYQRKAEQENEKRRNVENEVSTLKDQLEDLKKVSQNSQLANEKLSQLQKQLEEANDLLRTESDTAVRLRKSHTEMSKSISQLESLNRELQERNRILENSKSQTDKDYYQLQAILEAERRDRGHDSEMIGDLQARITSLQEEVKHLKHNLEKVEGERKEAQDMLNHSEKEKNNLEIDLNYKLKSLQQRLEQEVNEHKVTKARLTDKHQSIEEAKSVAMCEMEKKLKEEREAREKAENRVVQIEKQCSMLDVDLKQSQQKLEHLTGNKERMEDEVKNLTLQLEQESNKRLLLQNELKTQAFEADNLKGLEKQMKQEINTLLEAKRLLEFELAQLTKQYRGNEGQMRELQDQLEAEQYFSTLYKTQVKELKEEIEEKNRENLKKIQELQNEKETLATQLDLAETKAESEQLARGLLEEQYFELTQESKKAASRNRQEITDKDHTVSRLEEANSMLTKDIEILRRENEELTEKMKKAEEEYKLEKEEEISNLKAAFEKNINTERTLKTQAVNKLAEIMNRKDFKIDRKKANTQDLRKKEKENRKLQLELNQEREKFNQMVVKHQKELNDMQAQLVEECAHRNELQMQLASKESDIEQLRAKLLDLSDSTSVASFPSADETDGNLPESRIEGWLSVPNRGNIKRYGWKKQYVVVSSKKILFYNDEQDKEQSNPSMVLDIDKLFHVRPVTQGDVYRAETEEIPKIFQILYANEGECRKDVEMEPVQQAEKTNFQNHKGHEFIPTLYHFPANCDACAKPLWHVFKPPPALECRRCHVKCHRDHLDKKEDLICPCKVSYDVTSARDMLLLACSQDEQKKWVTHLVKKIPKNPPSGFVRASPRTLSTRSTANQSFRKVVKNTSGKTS

Chain of Protein kinase C beta type (Homo sapiens) (P05771 2-671 limits assumed): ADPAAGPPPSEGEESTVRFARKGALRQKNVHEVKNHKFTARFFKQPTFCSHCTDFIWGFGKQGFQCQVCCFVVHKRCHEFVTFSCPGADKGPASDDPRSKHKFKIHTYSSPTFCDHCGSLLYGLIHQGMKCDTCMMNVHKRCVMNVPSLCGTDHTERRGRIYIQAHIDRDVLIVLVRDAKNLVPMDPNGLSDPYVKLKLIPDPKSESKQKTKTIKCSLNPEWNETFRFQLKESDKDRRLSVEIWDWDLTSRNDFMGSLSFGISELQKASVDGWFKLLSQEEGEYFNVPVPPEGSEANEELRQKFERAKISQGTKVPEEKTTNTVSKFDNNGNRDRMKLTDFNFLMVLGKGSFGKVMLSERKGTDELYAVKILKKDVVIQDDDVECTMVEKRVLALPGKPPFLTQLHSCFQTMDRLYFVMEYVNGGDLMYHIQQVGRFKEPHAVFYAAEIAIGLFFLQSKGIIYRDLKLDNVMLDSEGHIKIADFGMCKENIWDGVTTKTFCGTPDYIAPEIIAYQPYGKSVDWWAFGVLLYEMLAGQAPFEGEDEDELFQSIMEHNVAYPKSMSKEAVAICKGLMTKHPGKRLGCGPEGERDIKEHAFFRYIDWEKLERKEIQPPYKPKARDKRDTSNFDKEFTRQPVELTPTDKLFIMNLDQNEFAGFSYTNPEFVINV
Chain of Protein kinase C theta type (Homo sapiens) (Q04759 whole entry, looked up): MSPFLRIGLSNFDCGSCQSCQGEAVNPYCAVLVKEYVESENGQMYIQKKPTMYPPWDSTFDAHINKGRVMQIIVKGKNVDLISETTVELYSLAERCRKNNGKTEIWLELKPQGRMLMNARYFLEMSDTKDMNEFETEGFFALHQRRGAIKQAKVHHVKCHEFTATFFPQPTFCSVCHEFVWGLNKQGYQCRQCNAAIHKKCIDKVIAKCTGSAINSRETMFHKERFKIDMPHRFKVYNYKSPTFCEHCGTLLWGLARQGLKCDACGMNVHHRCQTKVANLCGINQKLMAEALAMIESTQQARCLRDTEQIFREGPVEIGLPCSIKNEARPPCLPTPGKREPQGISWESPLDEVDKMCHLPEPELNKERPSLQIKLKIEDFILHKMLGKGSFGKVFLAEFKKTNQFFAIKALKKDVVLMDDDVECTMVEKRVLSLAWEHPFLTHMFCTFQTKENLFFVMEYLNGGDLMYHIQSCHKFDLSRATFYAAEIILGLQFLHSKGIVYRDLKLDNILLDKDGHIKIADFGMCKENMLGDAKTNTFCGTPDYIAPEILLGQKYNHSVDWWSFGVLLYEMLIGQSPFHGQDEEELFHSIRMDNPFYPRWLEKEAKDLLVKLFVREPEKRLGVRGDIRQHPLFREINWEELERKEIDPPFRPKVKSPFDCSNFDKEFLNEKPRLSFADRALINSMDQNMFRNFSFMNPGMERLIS

| Structure (SMILES) | inhibition [1] [%] | inhibition [2] [%] | inhibition [3] [%] | inhibition [4] [%] | inhibition [5] [%] | inhibition [6] [%] | inhibition [7] [%] | inhibition [8] [%] | inhibition [9] [%] | inhibition [10] [%] | inhibition [11] [%] | inhibition [12] [%] | inhibition [13] [%] | inhibition [14] [%] | inhibition [15] [%] | inhibition [16] [%] | inhibition [17] [%] | inhibition [18] [%] | inhibition [19] [%] | inhibition [20] [%] |
| --- | --- | --- | --- | --- | --- | --- | --- | --- | --- | --- | --- | --- | --- | --- | --- | --- | --- | --- | --- | --- |
| O=C(Nc1ccc(Oc2ccc3[nH]c(NC(=O)c4ccccc4)nc3c2)cc1)Nc1cc(C(F)(F)F)ccc1F | 3.66 | 1.82 | 0.93 | 1.79 | 2.18 | 1.51 | 4.95 | 2.05 | 3.41 | 3.12 | 4.25 | 3.06 | 3.63 | 2.01 | 3.65 | 1.4 | 2.23 | 1.55 | 1.09 | 0.24 |
| NS(=O)(=O)c1ccc(N/N=C2\C(=O)Nc3ccc(-c4cnco4)cc32)cc1 | 4.1 | 1 | 0.97 | 1.05 | 2.96 | 0.38 | 1.12 | -1.79 | 12.6 | -0.15 | 9.15 | -1.69 | 7.39 | 2.42 | 4.22 | 1.06 | 12.7 | 1.53 | 1.83 | 6.06 |
| CN1CCN(CCCNc2nc3ccc(Oc4ccc(NC(=O)Nc5cc(C(F)(F)F)ccc5F)cc4)cc3[nH]2)CC1 | 2.83 | 1.14 | 1.05 | -0.2 | -0.32 | 2.09 | 2.68 | -0.88 | -1.77 | -2.52 | -0.73 | -2.59 | -1.97 | 3.15 | 3.23 | 3.62 | 2.7 | 2.54 | 1.08 | 1.94 |
